# Screening data: PubChem, several laboratories
# Shown are actives, neighbours in structure and some others; about 1.2% of the full set was active somewhere.
# Rev-erbA mod: modulators of human Rev-erb alpha DNA binding; P20393; Rev-erbα–FITC-DNA binding, fluorescence polarization, 90 min; activity, % at 10 µM; hit rate 0.79% among 370,000; AID 1259318;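 active = activity above about 14%, limit read from the data; passing the limit was not always enough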;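 note: 0% = DMSO wells with 35 nM protein and 100% = DMSO wells with 750 nM protein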
# PKA-R2B act: PKA-R2B complex activation; PKA-R2B holoenzyme dissociation, Cy5-IP20 fluorescence polarization; R2B truncated from residue 108, S112A mutant; 0% DMSO only, 100% 113 µM cGMP; activation, % at 11.4 µM; P22694+P31323; hit rate 0.079% among 340,000;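 active = activation above a cutoff set at the mean over all compounds plus 3 SD, cut at about 18% in these data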;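 note: higher means more holoenzyme dissociation and a rise in polarization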
# Target sequence (P31323 whole entry, looked up, other chains not shown, the tested form may be a part): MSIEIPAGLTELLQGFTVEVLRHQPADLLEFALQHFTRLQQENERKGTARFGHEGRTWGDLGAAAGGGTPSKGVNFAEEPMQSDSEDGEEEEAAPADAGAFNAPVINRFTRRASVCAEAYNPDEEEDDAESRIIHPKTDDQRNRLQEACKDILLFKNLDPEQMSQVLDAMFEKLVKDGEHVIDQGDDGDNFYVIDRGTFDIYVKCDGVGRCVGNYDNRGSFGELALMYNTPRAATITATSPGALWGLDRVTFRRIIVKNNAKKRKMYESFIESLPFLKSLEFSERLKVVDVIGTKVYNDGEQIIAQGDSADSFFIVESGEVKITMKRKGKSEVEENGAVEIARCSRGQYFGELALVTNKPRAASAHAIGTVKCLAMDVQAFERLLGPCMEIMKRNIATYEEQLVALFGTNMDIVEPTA
# PG9 binder: PG9 antibody binding by small molecule; inhibition, % at 6.7 µM; TR-FRET gp120-PG9 antibody binding; AID 624416; hit rate 0.43% among 360,000; in the data active = inhibition above about 8.5%
# PKA-R1A act: activates the PKA-R1A holoenzyme complex | P00514+P68181 | PKA-R1A dissociation, Cy5-IP20 fluorescence polarization; scaled: DMSO 0%, 113 µM cGMP 100% | activation, % at 11.4 µM | hit rate 0.083% among 340,000 | AID 504707;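 active = percent activation above the mean of all tested compounds plus 3 SD, cut at about 19% in these data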;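 note: higher means more PKAc released from R1A so a rise in polarization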
# PG9 bind confirm: confirmation of small molecules binding HIV-1 gp120 antibody PG9. TR-FRET PG9 antibody binding, biochemical. inhibition, % at 6.7 µM. hit rate 90% among 1,500. shares compounds with PG9 binder; in the data active = inhibition above about 9%
# PGV04 Ab binding: counter-screen for PG9 binders: binding control antibody PGV04. shares compounds with PG9 binder. TR-FRET PGV04 antibody-gp120 binding, biochemical. inhibition, % at 6.7 µM. hit rate 95% among 1,500. AID 651604; in the data active = inhibition above about 9.5%
# PG9 binder DR: PG9 antibody binding, dose response. 95 tested, under 10 active. IC50, µM. shares compounds with PG9 binder. TR-FRET PG9 antibody-gp120 binding inhibition; in the data active = IC50 below about 10 µM
# PGV04 DR counter: binds control antibody PGV04 in PG9 counter-screen. hit rate 20% among 95. shares compounds with PG9 binder. IC50, µM. TR-FRET binding to control antibody PGV04
# PG126 binding DR: PG126 binding, dose response counter-screen | shares compounds with PG9 binder | TR-FRET binding to antibody PG126, counterscreen | IC50, µM | hit rate 20% among 95
# Starred values were filed as active, the others as inactive; i = inactive; / = no result shown. Cut-off read from the data, not from the text of the source, unless noted: active = IC50 below about 9 µM; inactive = the rest.
SMILES,Rev-erbA mod,PKA-R2B act,PG9 binder,PKA-R1A act,PG9 bind confirm,PGV04 Ab binding,others
Cc1csc2c(=O)sc(NC(=O)c3ccco3)nc12,-4.2,-0.6,37.4*,-8.6,48.6*,78.0*,
N[C@@H](CCC(=O)N[C@@H](CS)C(=O)NCC(=O)O)C(=O)O,-7.2,/,/,/,/,/,
O=C1C(=O)N(Cc2cccnc2)C(c2cccc(Br)c2)/C1=C(/O)c1ccc2c(c1)OCO2 (stereo not given),6.3,-3.1,37.1*,-13.0,38.6*,45.5*,
CC(C(=O)Nc1ccccc1)c1ccc(-c2ccccc2)c(F)c1 (stereo not given),/,-3.9,/,-6.4,/,/,
CCC1(O)C(=O)OCc2c1cc1n(c2=O)Cc2cc3cc(O)ccc3nc2-1 (stereo not given),-0.4,-0.6,19.3*,-4.7,15.7*,31.5*,
CCCc1cc(=O)oc2cc(C)cc(O)c12,-1.4,-0.7,9.3*,-2.2,14.2*,19.4*,
Fc1ccc(N2CCN(C3=Nc4ccccc4Sc4ccccc43)CC2)cc1,0.5,/,/,/,/,/,
COc1ccc2ccc(OCC(=O)Nc3cc(C)on3)cc2c1,9.7,-6.0,21.1*,2.7,24.9*,33.9*,
N#Cc1cnn2c(N)c(-c3ccc(Cl)cc3)cnc12,0.8,0.5,15.5*,-10.1,24.3*,42.8*,
COC(=O)C1=CC[C@@H](NC(=O)OC(C)(C)C)[C@H](O)[C@H]1O[Si](C)(C)C(C)(C)C,2.8,/,/,/,/,/,
CCCOc1ccc(/C(O)=C2/C(=O)C(=O)N(CCCn3ccnc3)C2c2cccs2)cc1 (stereo not given),1.4,-5.0,-0.1,-3.0,/,/,
Nn1c(SCC(=O)Nc2ccc(Br)cn2)nnc1-c1n[nH]c2c1CCC2,-2.6,/,/,/,/,/,
COC(=O)c1ccc(OCC(=O)Nc2nn(-c3ccccc3)nc2C(N)=O)cc1,14.7,2.9,12.4*,6.6,29.6*,34.0*,
CC(C)NC(=O)Cn1c(-c2cncs2)nc2ccccc21,1.8,/,/,/,/,/,
COc1ccc(/C=C2\CC3(OC(=O)C4CCCCC4)CCCN2C3)cc1 (stereo not given),3.7,/,/,/,/,/,
COc1ccc2cc(OCC(=O)NNC(=O)Nc3ccc(C(C)=O)cc3)ccc2c1,7.7,9.8,0.7,7.5,/,/,
CC(=O)CSc1nc(-c2cccs2)c(C#N)c(=O)[nH]1,1.1,2.6,49.5*,-9.9,52.7*,64.5*,
COc1ccc2nc(SCC(=O)NC3CC3)c(C#N)cc2c1,6.1,-10.3,20.3*,-1.3,26.3*,47.2*,
NC(=O)CC(NC(=O)c1ccccc1)c1ccc(N2CCC(Cc3ccccc3)CC2)c([N+](=O)[O-])c1 (stereo not given),-0.5,-8.8,6.8,8.2,/,/,
COc1ccc2nc(C)cc(SCC(=O)Nc3c(C)cccc3C)c2c1,3.4,-8.6,10.3*,-2.5,27.1*,32.9*,
CCOC(=O)c1c(C)[nH]c(C(=O)COC(=O)COc2ccc(OC)cc2)c1C,-2.2,-1.9,34.5*,-4.3,35.2*,53.2*,
Cc1cc(=O)oc2cc(OCC(=O)Nc3ccc4[nH]c(=O)[nH]c4c3)ccc12,5.2,-11.1,-1.7,-0.6,/,/,
O=C(/C=C/Nc1ccccc1)C(F)(F)F,3.1,1.4,9.3*,-0.9,4.0,7.1,
Cn1c2ccccc2c(=O)c2ccc(C#Cc3ccccn3)cc21,-9.5,/,49.7*,/,57.1*,78.8*,
CCc1cccc(CC)c1NC(=O)Cn1c(-c2ccccc2Cl)nc2ccccc21,1.2,-0.2,17.0*,0.5,18.9*,24.7*,
SMILES,Rev-erbA mod,PKA-R2B act,PG9 binder,PKA-R1A act,PG9 bind confirm,PGV04 Ab binding,others
COC1=C[C@H](C(=O)NCc2ccc(Cl)cc2)C(C)C(c2ccccc2)CC1=O (stereo not given in full),-1.5,/,/,/,/,/,
COc1ccccc1-c1n[nH]c(=S)o1,-6.3,2.1,18.3*,-3.3,13.5*,24.0*,
C/C=C(/C)C(=O)O[C@@H]1[C@H](OC(C)=O)[C@@]2(CO)C(CC1(C)C)C1=CCC3[C@@]4(C)CC[C@H](O[C@@H]5O[C@H](C(=O)O)[C@@H](O[C@@H]6O[C@H](CO)[C@@H](O)[C@H](O)[C@H]6O)[C@H](O)[C@H]5O[C@@H]5O[C@H](CO)[C@@H](O)[C@H](O)[C@H]5O)[C@](C)(CO)C4CC[C@@]3(C)[C@]1(C)C[C@H]2O (stereo not given in full),1.2,/,/,/,/,/,
CC(=O)N1[C@H](CO)[C@@H](c2ccccc2)[C@@H]1CN(C(=O)c1ccc(F)cc1)C(C)C,0.0,/,/,/,/,/,
Cc1cc(NC(=O)CSc2nc(-c3cccs3)cc(C(F)(F)F)n2)no1,10.4,6.0,24.3*,-7.2,34.1*,42.5*,
O=C(NC(=S)Nc1ccccc1N1CCOCC1)c1sc2ccccc2c1Cl,1.9,0.8,-1.3,-2.6,/,/,
Cc1csc2c(=O)sc(NC(=O)c3cccs3)nc12,12.7,/,63.7*,/,65.8*,87.8*,
COc1cc(NC(=O)CC[C@H]2O[C@@H](n3cnc4c(NC(=O)c5ccccc5)ncnc43)[C@H](O)[C@@H]2O)cc(OC)c1OC,1.9,/,-0.2,/,/,/,
Cc1ccc(NS(=O)(=O)c2cc3c(cc2Cl)NC(=O)CO3)cc1C,-1.3,/,/,/,/,/,
Cc1cccc(C(=O)OCc2cc(=O)oc3c(C)c(C)ccc23)c1O,/,-4.0,/,-10.3,/,/,
O=C(CCC(=O)N1CCOc2ccccc21)NC1CCCCCC1,-0.1,-5.7,0.3,0.5,/,/,
O=C(Nc1ccncc1)c1sc2ccccc2c1Cl,1.4,-2.3,1.2,1.9,/,/,
COc1cc(C=Nn2c(-c3cc(C)[nH]n3)n[nH]c2=S)cc(Br)c1O,2.0,/,/,/,/,/,
COC(=O)CCC(=O)NC(=S)Nc1sc(C)c(C)c1C(N)=O,11.7,-9.9,36.5*,-10.8,33.3*,42.5*,
CCN(CC)CCCNC(=O)C1(N[C@@H](Cc2c[nH]c3ccccc23)C(=O)NCC(OC)OC)CCCCC1,-6.1,/,/,/,/,/,
Cc1ccc(-n2nc3c(=S)[nH]nc(C)c3c2C)cc1,2.3,-2.0,44.9*,-0.3,28.4*,24.9*,PG9 binder DR=>67;PGV04 DR counter=i;PG126 binding DR=i
CNC(=O)c1ccc(NC(=O)C2CCN(c3ncnc4sc(C)c(C)c34)CC2)cc1,-4.6,2.5,17.6*,13.2,13.6*,17.5*,
Cc1nc(C)c2c(=O)cc(-c3ccccc3)[nH]c2n1,-2.4,-1.4,1.7,4.2,/,/,
COc1cc(OC)cc(-c2c(Sc3ccccc3)c3cc(-c4cnc(OC)nc4)ccc3n2C)c1,-1.3,/,0.7,/,/,/,
CC(=O)c1ccc(NC(=O)CSc2nc(N)c3cc4c(nc3n2)CCCC4)cc1,-2.4,-3.0,22.3*,-1.6,14.2*,26.4*,
